Shown are actives, neighbours in structure and some others; about 3.5% of the full set was active somewhere.
TEAD-YAP inh: TEAD-YAP interaction inhibition; HEK-TIYL cells, TEAD-Gal4/YAP UAS-luciferase luminescence; 1.4% of 640,000 active; inhibition, % at 9.12 µM; AID 1259422; in the data active means inhibition above about 32%;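 further: 0% = median of test compound wells and 100% = reference inhibitor wells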
GPR151 activ: human GPR151 activation; PathHunter beta-arrestin GPR151 cells, luminescence; 1% of 650,000 active; AID 1508602; activation, % at 11.2 µM; Q8TDV0; in the data active means activation above about 4.9%;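 further: 0% = median of compound wells and 100% = cells with positive control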
FBW7 act: human FBW7 E3 ligase activation, primary screen | AlphaScreen FBW7–phospho-cyclin E peptide binding, activator screen | AID 1259310 | Q969H0 | normalized activity (activation), % at 26.1 µM | 0.13% of 650,000 active; in the data active means normalized activity above about 1.9%;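 further: purified mutant Fbw7 with reduced substrate affinity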
MITF primary: inhibitors of human MITF; AID 1259374; 0.91% of 650,000 active; inhibition, % at 2.6 µM; O75030; AlphaScreen MITF homodimerization, bead proximity signal; in the data active means inhibition above about 50%;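 further: 0% = vehicle wells with protein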
Target sequence (O75030 whole entry, looked up): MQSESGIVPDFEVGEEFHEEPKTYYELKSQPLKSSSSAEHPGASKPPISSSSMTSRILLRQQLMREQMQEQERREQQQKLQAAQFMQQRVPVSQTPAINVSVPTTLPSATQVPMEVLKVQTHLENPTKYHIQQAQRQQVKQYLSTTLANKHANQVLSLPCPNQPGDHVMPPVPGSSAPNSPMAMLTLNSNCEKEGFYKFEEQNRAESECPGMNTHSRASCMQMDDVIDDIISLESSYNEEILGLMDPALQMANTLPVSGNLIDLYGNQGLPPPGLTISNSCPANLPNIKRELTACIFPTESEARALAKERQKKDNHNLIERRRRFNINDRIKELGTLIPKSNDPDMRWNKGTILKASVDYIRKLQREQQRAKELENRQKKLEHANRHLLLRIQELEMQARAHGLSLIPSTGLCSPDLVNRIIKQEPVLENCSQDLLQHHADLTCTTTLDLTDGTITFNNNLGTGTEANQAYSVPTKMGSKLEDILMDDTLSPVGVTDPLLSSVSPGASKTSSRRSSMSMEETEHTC
GPR151 conf act: human GPR151 activation, confirmation screen; shares compounds with GPR151 activ; GPR151 PathHunter beta-arrestin cells, luminescence, 90 min; % of EA-reagent control over plate median; activation, % at 11.2 µM; 6,700 tested, under 10 active;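 active means mean percent activation across replicates above the confirmation screen cutoff of 4.91%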
GPR119 counter: GPR119 activation, counter-screen for GPR151 activators | shares compounds with GPR151 activ | GPR119 PathHunter beta-arrestin cells, luminescence, 90 min; 0 = compound-well median, 100 = enzyme-acceptor control | activation, % at 11.2 µM | 0.3% of 6,700 active | AID 1508611;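 active means mean percent activation in the counterscreen above 29.09%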;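 further: counterscreen on off-target GPR119 to flag nonselective hits from the GPR151 activator screen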
The depositor's hits bear a star; . = no result given; ! = a repeat was not active.

SMILES	TEAD-YAP inh	GPR151 activ	FBW7 act	MITF primary	GPR151 conf act	GPR119 counter
Cc1ccc(C(C)CCN2CCC3(CCC(CNC(=O)C(C)C)O3)CC2)o1 (stereo unspecified)	-11.8	7.8*	-0.1	-4.4	0.2	0.2
Cc1cccc(C(=O)Oc2ccc(/C=N/N=C(N)N)cc2)c1	64.6*	8.5*	-0.3	-13.9	-0.9	-14.1
COc1ccc(N(CCCN2C(=O)c3cccc4cccc(c34)C2=O)C(=O)c2cc(Cl)cc(Cl)c2)cc1	4.3	-1.1	-0.1	-1.6	.	.
CC(C)c1ccc(NC(=O)CN(c2ccc(Cl)cc2)S(C)(=O)=O)cc1	-66.9	6.2*	0.3	-17.6	1.0	13.6
CN(CC(=O)Nc1cccc(F)c1)CC(=O)Nc1ccccc1-c1ccccc1	2.5	-0.5	-0.1	-1.5	.	.
Cc1ccc2nc(-c3ccc(C)c(C)c3)cc(C(=O)OCC(=O)c3ccc([N+](=O)[O-])cc3)c2c1	3.5	5.6*	0.0	7.1	0.2	7.5
O=C([C@H](O)COc1ccc(Br)cc1)N1CCC(Oc2ccc3[nH]ncc3c2)CC1	0.7	-0.7	-0.1	1.0	.	.
CC(NC(=O)Nc1ccc(Br)cc1Cl)C1CCCO1 (stereo unspecified)	-36.5	-0.3	0.0	-0.9	.	.
O=C1Nc2ccc3ccccc3c2C(c2ccccc2)N1 (stereo unspecified)	15.9	9.1*	0.8	1.2	-0.8	-12.7
CSc1ccc(C(Nc2ccccn2)c2ccc3ccc(C)nc3c2O)cc1 (stereo unspecified)	21.1	0.1	-0.2	1.2	.	.
Cn1cc(CN2CCOCC2)c(-c2ccc3c(c2)OCCO3)n1	11.3	9.2*	-0.1	-0.7	-0.1	3.1
NC1=NC(=O)/C(=C\c2ccc(-c3cccc([N+](=O)[O-])c3)o2)S1	-12.4	-1.5	0.1	12.1	.	.
COc1cc2nc(Nc3ccccn3)nc(Nc3cc(OC)c(OC)c(OC)c3)c2cc1OC	14.3	7.3*	-0.2	8.2	1.5	3.3
COc1ccccc1C(=O)NC1(C(F)(F)F)NC(=O)N(c2ccc(C)c(C)c2)C1=O (stereo unspecified)	-5.5	7.3*	0.5	-0.6	0.4	-6.5
COc1cc2c(cc1NC(=O)Nc1ccc([N+](=O)[O-])cc1)oc1ccccc12	3.5	-1.2	0.0	11.0	.	.
Cc1ccc(S(=O)(=O)Nc2ccc(NC(=O)/C=C/c3ccc4c(c3)OCO4)cc2)cc1	6.8	7.6*	0.4	17.1	0.6	-7.8
COCCN1C(=O)CC[C@@]23C1=NC(C(=O)OC)=C(C(=O)OC)[C@@H]2N(C)c1ccccc13	.	6.9*	0.1	15.0	0.7	7.9
CCCNc1ccnc(Nc2ccc(-n3ccnc3)cc2)n1	-25.8	0.5	0.0	-5.7	.	.
Cc1onc(-c2ccccc2)c1C(=O)Nc1sc2c(c1C(N)=O)CCC(C)C2 (stereo unspecified)	3.5	0.1	0.1	21.5	.	.
CCN(C(=S)NCCOC)c1cccc2ccccc12	-6.1	13.5*	0.8	15.7	-1.7	-13.3
C=CCOc1ccc(C2/C(=C(/O)c3ccc(OCC)c(C)c3)C(=O)C(=O)N2Cc2cccnc2)cc1 (stereo unspecified)	2.9	6.6*	0.0	-18.7	0.2	-16.6
c1ccc(CNc2ccnc3c(-c4cc5ccccc5o4)cnn23)nc1	-70.3	-1.0	0.4	12.1	.	.
C/C=C(\C)CN1CCc2nnc(CNC(=O)CCc3cccnc3)n2CC1	4.8	15.3*	0.1	8.8	-0.4	-3.5
CC1=C(C#N)C(c2ccc(C(C)C)cc2)C(C#N)=C(C)N1	4.0	9.9*	-0.1	-3.4	0.2	11.2
COc1ccc(CCNc2ccnc(Nc3ccc4ncccc4c3)n2)cc1	51.5*	5.9*	0.0	63.0*	0.2	2.4
SMILES	TEAD-YAP inh	GPR151 activ	FBW7 act	MITF primary	GPR151 conf act	GPR119 counter
O=C(COc1ccccc1)c1ccc(O)cc1O	-11.0	-1.6	0.0	0.4	.	.
O=C(Nc1ccc(S(=O)(=O)N2CCCCCC2)cc1)C(Cl)(Cl)Cl	-0.1	6.7*	-0.1	5.7	0.0	-7.4
C(=C\c1ccccc1)/CN1CCN(C2c3ccccc3-c3ccccc32)CC1	2.4	0.0	-0.2	-0.2	.	.
COC(=O)C1CC(=O)N(C)C12CCN(Cc1ccc(-c3ccc(Cl)cc3)o1)CC2 (stereo unspecified)	7.4	0.5	0.0	1.6	.	.
Cn1c(=O)c2c(ncn2CC(=O)N/N=C/c2cccc(F)c2)n(C)c1=O	-3.6	5.6*	-0.1	-2.3	-0.2	-5.8
Cc1ccc(-n2c(CNS(C)(=O)=O)nnc2SCc2ccc(F)cc2)cc1	15.5	4.9*	0.1	13.1	0.6	-1.0
COc1ccccc1C(NC(C)=O)c1cc(Cl)c2cccnc2c1O (stereo unspecified)	2.6	-0.2	-0.2	3.3	.	.
O=S(=O)(Nc1nc2ccc(S(=O)(=O)N3CCCCC3)cc2s1)c1ccccc1	3.4	5.3*	0.1	19.2	-0.7	-9.0
CCN1CCN(C2=NS(=O)(=O)C(c3ccc(C)cc3)=C2C)CC1	-1.2	11.7*	0.1	11.9	0.2	7.8
COc1ccccc1N1CCN(C(=O)CSc2nc3ccccc3[nH]2)CC1	8.6	6.0*	0.0	9.5	0.1	1.9
Cc1sc2ncn(CC(=O)NCc3ccccn3)c(=O)c2c1C	-5.5	5.1*	-0.1	-14.0	-0.3	-10.7
COCCN1C(=O)CC[C@@]23C1=NC(C(=O)OC)=C(C(=O)OC)[C@@H]2N(Cc1ccccc1)c1ccccc13	.	-0.3	-0.1	-3.4	.	.
CNC(=O)OCc1ccc(-c2ccc(C)cc2)o1	-26.1	-0.5	-0.8	0.6	.	.
COC(=O)C1=CN(CC2CCCO2)C=C(C(=O)OC)C1c1cccc(F)c1 (stereo unspecified)	-4.5	5.7*	0.4	2.0	1.7	15.0
COc1ccc(CCNC(=O)c2ccc3c(c2)ncn3-c2cccc(C)c2)cc1OC	4.0	0.3	-0.1	4.8	.	.
Cc1[nH]ncc1-c1ccc(NC(=O)C2COc3c(F)cccc3C2)c(OCCN(C)C)c1 (stereo unspecified)	0.4	-1.7	0.0	0.3	.	.
Cc1sc2ncn(CC(=O)NCC(=O)NCc3ccccn3)c(=O)c2c1C	-1.6	-0.6	0.1	14.3	.	.
COc1cc(NC(=O)CN(C)S(=O)(=O)c2ccc3ccccc3c2)c(OC)cc1Cl	-1.7	5.8*	0.1	0.4	-1.4	-15.7
CC(C)(CO)NCC(O)COCc1ccc(Cl)cc1 (stereo unspecified)	7.0	-0.3	0.6	-4.6	.	.
CC1(c2ccc(Cl)cc2Cl)NC(=O)N(CC(=O)NCc2ccco2)C1=O (stereo unspecified)	4.0	0.2	0.1	2.4	.	.
O=C(CSc1ccc(F)cc1)Nc1ccc(Cl)c(N2CCCS2(=O)=O)c1	-4.6	12.2*	0.2	-7.6	0.4	0.9
O=C(Nc1ccccc1C(=O)NC1CCCCC1)c1cccc(S(=O)(=O)NC2CCCCC2)c1	2.7	0.1	-0.2	14.7	.	.
COc1ccc(/C(C)=N/NC(=O)CNC(=O)c2ccccc2O)cc1	-6.3	5.3*	0.2	4.2	-0.5	-7.6
Cc1cc(C)n(CNc2cccc(Cl)c2)n1	8.6	-0.2	0.2	5.5	.	.

Source: PubChem
